Measurements from PubChem BioAssay AID1446 (The Scripps Research Institute Molecular Screening Center, 2008).
About 2,400 (1.1%) of roughly 220,000 compounds were called active. The sample holds actives, similar compounds and a random draw of the others, so the mix is not that of the screen.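 The calls were made as follows: active = inhibition above the campaign mean plus 3 SD over all tested compounds (cut at about 24% in these data); inactive = the rest.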

Assay: viability loss in Ba/F3 EpoR-JAK2V617F cells – cell-based, luminescence, JAK2V617F inhibitor project, primary screen (AID 1446);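 also: cytokine-independent growth of Ba/F3 cells driven by EpoR plus mutant JAK2; 0% = DMSO-treated cells and 100% = JAK inhibitor I control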
Conditions: ATP luminescence, at 5.6 µM, active compounds read high

| SMILES | inhibition |
| --- | --- |
| COc1ccc(NC(=S)NCCNC(C)=O)cc1 | -1.93% (inactive) |
| CCN1/C(=C/c2ccc3ccc(C)cc3[n+]2CC)Sc2ccccc21 | 100% (active) |
| Cc1noc(C)c1C(=O)OCC(=O)/C=C1\N(C)c2ccccc2C1(C)C | 1.84% (inactive) |
| c1ccc(-c2ccc3c(c2)NC(C2Nc4cc(-c5ccccc5)ccc4O2)O3)cc1 (configuration not stated) | -3.19% (inactive) |
| CCCCCCc1cc2cc(-c3nnc(-c4cccc(OC)c4)o3)c(=O)oc2cc1O | -1.07% (inactive) |
| O=C(CN1CCCCC1)Nc1ccccc1Cl | 1.81% (inactive) |
| Cc1cc2c(cc1C)[n+](C)cn2CC(O)COCC1CC=CCC1 (configuration not stated) | 44.4% (active) |
| O=C(Cc1ccccc1)Nc1c(Cl)ccc2nsnc12 | -3.82% (inactive) |
| CCCC(=O)Nc1nc2ccc(NC(=O)c3cccnc3)cc2s1 | 2.04% (inactive) |
| CCOc1cccc(-c2nnc3sc(COc4ccc(OC)cc4)nn23)c1 | -2.87% (inactive) |
| Cc1cc(C)n(-c2cc(Oc3ccccc3)ncn2)n1 | 0.29% (inactive) |
| CCOC(=O)N1CCN(C(=O)C2CCN(Cc3ccc(OC)cc3OC)CC2)CC1 | -0.59% (inactive) |
| C=CCOC(=O)C1=C(C)NC(SCC(=O)OCC)=C(C#N)C1c1ccc(C)cc1 (configuration not stated) | -0.33% (inactive) |
| Cc1nn(-c2ccccc2)c(C)c1NC(=O)CCl | 3.19% (inactive) |
| CC(C)(C)OC(=O)NCCCCCC(=O)N/N=C/c1coc2ccccc2c1=O | 0.8% (inactive) |
| C/C(=N\NC(=O)COc1c(C)cccc1C)c1cccs1 | 1.35% (inactive) |
| O=[N+]([O-])C(=c1ccc2c(c1)N1C3=C(CCCC3)CC3CCCCC31N=2)[N+](=O)[O-] (configuration not stated) | -3.46% (inactive) |
| Cc1cc(C)nc(SCC(=O)N(C)C)n1 | -5.1% (inactive) |
| CC(=O)NC(Cc1ccc(F)c(F)c1)C(=O)NC1CCN(c2nnnn2-c2ccccc2)CC1 (configuration not stated) | 1.68% (inactive) |
| CCN(CC)c1ccc(/C=N/Nc2nc(C)cc(C)n2)c(O)c1 | 2.26% (inactive) |
| CSc1nc(N(C)NC(=O)c2cccc(C)c2)c2ccccc2n1 | 93.6% (active) |
| O=C(Cc1ccc2c(c1)CCCC2)Nc1ccccc1Cl | 3.77% (inactive) |
| O=S(=O)(Nc1n[nH]c(C(F)(F)F)n1)c1ccccc1 | -3.72% (inactive) |
| CN1/C(=C\C(=O)c2cccnc2Cl)C(C)(C)c2ccccc21 | 2.48% (inactive) |
| CC(C)CC(COCc1ccc(Cl)cc1)N1CCN(C(=O)c2ccc(C(F)(F)F)cc2)CCC1=O (configuration not stated) | -1.84% (inactive) |

| SMILES | inhibition |
| --- | --- |
| CC1(C)C2CC=C(/C=N/NC(=O)C3CC3)C1C2 (configuration not stated) | -1.08% (inactive) |
| O=C(Nc1ccc2c(c1)OCCO2)c1cnccn1 | 0.76% (inactive) |
| COc1ccc(-c2cc(C(F)(F)F)nc(SCC(=O)Nc3ccc4c(c3)OCO4)n2)cc1OC | 2.59% (inactive) |
| O=C(NNC(=O)c1ccccc1[N+](=O)[O-])Nc1ccccc1C(F)(F)F | -0.76% (inactive) |
| COc1cccc(-n2c(=O)c3c(C)c(C(=O)N(C)C)sc3n(CC(=O)NCCc3ccc(OC)c(OC)c3)c2=O)c1 | 3.31% (inactive) |
| O=c1[nH]c(CSc2ccccc2)nc2c1oc1ccccc12 | -0.61% (inactive) |
| CCCOc1ccccc1C1CC(=O)Nc2cc3c(cc21)OCO3 (configuration not stated) | 74.4% (active) |
| CC1CCCN(S(=O)(=O)c2ccc(C(=O)Nc3nnc(-c4ccncc4)o3)cc2)C1 (configuration not stated) | -1.33% (inactive) |
| CSCC(=O)N1CCCC(C(=O)c2cc(F)ccc2F)C1 (configuration not stated) | 67.6% (active) |
| Fc1ccc2[nH]c3c(N4CCSCC4)ncnc3c2c1 | -5.13% (inactive) |
| CCOC(=O)c1c(-c2ccc(C)cc2)csc1/N=C(\C)C1=C(O)c2ccccc2C1=O | -3.38% (inactive) |
| Cc1cccc(NC(=S)NC(=O)c2ccc(Br)o2)c1 | 1.21% (inactive) |
| Cc1ccc(NC(=O)CN(C)CC(=O)Nc2cccc(F)c2)cc1[N+](=O)[O-] | 32.7% (active) |
| C[C@H](NC(=O)c1ccccc1Cl)C(=O)OCCOc1cccc(Cl)c1 | -3.18% (inactive) |
| O=C(CCl)N(Cc1cccc([N+](=O)[O-])c1)c1cccc(Cl)c1 | 84.1% (active) |
| Cc1ccc(OCC(=O)N/N=C\c2ccco2)c(C)c1 | -7.98% (inactive) |
| CCOC(=O)N1CCN(S(=O)(=O)c2ccc(C(=O)Nc3ccc(F)cc3F)cc2)CC1 | 54.4% (active) |
| COC(=O)COc1cccc2c(=O)n(CC(=O)NCCc3ccc(OC)c(OC)c3)ccc12 | -2.26% (inactive) |
| c1ccc2c(c1)CSc1sccc1C2=C1CCNCC1 | 45.9% (active) |
| CCn1c(/C=C/c2ccc([N+](=O)[O-])o2)nc2ccccc2c1=O | 40.5% (active) |
| Cc1cc2ccccn2c1C(=O)c1cccc(S(=O)(=O)N2CCOCC2)c1 | -0.04% (inactive) |
| COc1ccc(CC(=O)NCc2nnc(SCC(=O)Nc3nccs3)n2C)cc1 | -0.03% (inactive) |
| O=C(Nc1cccc([N+](=O)[O-])c1)Nc1ccc(Cl)cn1 | -2.62% (inactive) |
| Cn1cccc1-c1nc2ccccc2n1C | 3.85% (inactive) |
| CC1(C)CC(N2CCN(C(c3ccccc3)c3ccccc3)CC2)=CC(=[N+]2CCCCC2)C1 | 98.8% (active) |

| SMILES | inhibition |
| --- | --- |
| Cc1nc(N2CCC(C)CC2)c2c(C)c(C(=O)Nc3cc(F)ccc3C)sc2n1 | 2.17% (inactive) |
| Nc1nnc(SCC(=O)OCc2ccc(Cl)c(Cl)c2)s1 | 1.09% (inactive) |
| COc1ccc(Nc2cc(Cl)ccc2C(=O)O)cn1 | -1.48% (inactive) |
| COc1ccc(NS(=O)(=O)c2ccc(NC(=O)c3ccc(N(C)S(C)(=O)=O)cc3)cc2)cc1 | 22.6% (inactive) |
| CC(C)(C)c1cc(P(=O)(c2ccccc2)c2ccccc2)ccc1O | -0.07% (inactive) |
| Cc1ccc(S(=O)(=O)N(C)C)cc1NC(=O)c1ccccc1Br | 2.86% (inactive) |
| O=C(Nc1nc2ccc([N+](=O)[O-])cc2s1)c1ccncc1 | -1.41% (inactive) |
| Cc1ccc(NC(=O)CN(C)Cc2ccc(F)cc2)c([N+](=O)[O-])c1 | -2.86% (inactive) |
| O=C1CCCN1CCCNc1ncnc2c1[nH]c1ccccc12 | -3.47% (inactive) |
| C[C@@H]1C[C@@H]2O[C@H]2/C=C\C=C\C(=O)Cc2c(Cl)c(O)cc(O)c2C(=O)O1 | 96.8% (active) |
| N#C/C=C\Oc1ccc(Cl)cc1N | 28% (active) |
| CCCc1nc2ccccc2c(=O)n1/N=C/c1ccc(O)c(O)c1 | 26.5% (active) |
| COc1ccc2nc(Nc3nc(-c4cc5ccccc5oc4=O)cs3)sc2c1 | -2.4% (inactive) |
| COc1ccc2nc(Nc3nc4ccc(NC(C)=O)cc4s3)sc2c1 | -4.43% (inactive) |
| C/C(=N\NC(=O)C(N)=O)c1ccc2c(c1)OCCO2 | 1.44% (inactive) |
| Cn1c(CCN2CCCCCC2)nc2cc(NC(=O)Nc3ccccc3)ccc21 | 77.4% (active) |
| Clc1ccc(C[n+]2cc(-c3ccc(Cl)cc3)n3c2CCC3)cc1 | 50.1% (active) |
| CC(C)CNC(=O)COC(=O)/C=C/c1ccco1 | -3.59% (inactive) |
| COC(=O)C(C)Sc1nc2c(c(=O)n(C)c(=O)n2C)n1Cc1cccc(C)c1 (configuration not stated) | -3.92% (inactive) |
| CCC(C)C(=O)Nc1cc([N+](=O)[O-])ccc1Cl (configuration not stated) | -3.84% (inactive) |
| COc1cc(/C=C2/C(=O)ON=C2C)ccc1OCc1ccccc1F | -2.39% (inactive) |
| CCN(CC)C(=O)CN(c1cccc([N+](=O)[O-])c1)S(=O)(=O)c1ccccc1 | 0.82% (inactive) |
| O=C(NNc1ccccn1)c1ccc(Cl)nc1 | -0.88% (inactive) |
| O=C(N/N=C\c1cc(Br)c(Br)o1)C1COc2ccccc2O1 (configuration not stated) | -4.95% (inactive) |
| O=C(Nc1ccccc1)Nc1ccc(C(F)(F)F)cn1 | 2.61% (inactive) |

| SMILES | inhibition |
| --- | --- |
| COc1ccc(F)cc1S(=O)(=O)Nc1ccc2c(c1)OCO2 | 0.08% (inactive) |
| O=C1/C(=C\c2ccsc2)NC(=S)N1c1ccccc1 | -2.32% (inactive) |
| COc1ccc(Nc2cc(=O)n(-c3ccccc3)c3c2c(=O)n(C)c(=O)n3C)cc1 | 0.16% (inactive) |
| Fc1ccc(COc2ccc(-c3nnco3)cc2)cc1 | -2.6% (inactive) |
| Nc1ncc(-c2cc3ccccc3oc2=O)s1 | 6.85% (inactive) |
| CC(NC(=O)Nc1ccccc1)C(c1cccs1)N1CCN(c2ccccc2)CC1 (configuration not stated) | -1.45% (inactive) |
| Cn1c(SCC(=O)Nc2ccc(Cl)cc2)nc(O)cc1=O | -1.33% (inactive) |
| COc1ccc(CN(C)Cc2nc3cc(OC)c(OC)cc3c(=O)[nH]2)c(OC)c1 | 1.74% (inactive) |
| CC(C)[C@@H]1NC(=O)c2cc([N+](=O)[O-])cc(I)c2NCCC[C@@H](C(=O)NC(CC(=O)O)C(N)=O)NC(=O)[C@H](CO)NC1=O (some centres not stated) | 1.14% (inactive) |
| COc1ccc(-c2cc(C(F)(F)F)nc(S(C)(=O)=O)n2)cc1OC | 37.9% (active) |
| Cc1ccc2nc(C)c3c(c2c1)N(c1ccccc1)CC3 | 19.9% (inactive) |
| O=C(NC1CCCCC1)c1cc(C2CC2)on1 | -4.7% (inactive) |
| OCCN1CCN(C(=S)c2ccc(-c3ccccc3)cc2)CC1 | -5.03% (inactive) |
| COc1ccc(OCC(=O)NNC(=O)c2cccc(C)c2)cc1 | -0.28% (inactive) |
| O=C(CSc1nnc(SCc2ccc(F)cc2)s1)Nc1ccc(C(=O)O)cc1 | -3.83% (inactive) |
| COc1ccccc1/C=N\Nc1cc(C)nc(-n2nc(C)cc2C)n1 | -2.19% (inactive) |
| COC(=O)COc1cccc2c(=O)n(CC(=O)NCc3ccccc3)ccc12 | 58.8% (active) |
| CCOC(=O)C1CCN(c2ncnc3c2oc2ccc(Br)cc23)CC1 | 0.71% (inactive) |
| O=C(NNC(=O)c1csc(-c2cccnc2)n1)Nc1ccc(Cl)cc1 | -0.26% (inactive) |
| CCCCNc1nc2c(c(=O)n(C)c(=O)n2C)n1Cc1cccc(OC)c1 | 52.4% (active) |
| COc1ccc(Nc2nc(-c3ccccc3)cs2)cc1 | 1.67% (inactive) |
| COc1ccc2c(Cl)c(C(=O)NCc3ccco3)sc2c1 | -3.38% (inactive) |
